# Bioassay records as filed in PubChem.
# Mtb MenB inh = blocks the Mycobacterium tuberculosis MenB enzyme | inhibition, % (concentration not given with the values) | 0.43% of 100,000 active | MenB enzyme assay, absorbance read-out; in the data active = inhibition above about 21%, passing the limit was not always enough
# Polio RdRp inh = inhibitors of poliovirus RNA polymerase binding and polymerization. % elongation, % (compound at 16.7 µg/mL). AID 588519. poliovirus polymerase elongation, fluorescence polarization; hits give low values. P03300. 0.66% of 150,000 active; in the data active = % elongation below about 90%
# AID504770 = E. coli YBA685 growth inhibition, screen for V. cholerae RctB inhibitors; E. coli YBA685 rctB-dependent plasmid, OD600 growth, 3 h; hits give low values; z-score (concentration not given with the values); 0.27% of 130,000 active; in the data active = z-score below about -2, passing the limit was not always enough
# MbtI inh = MbtI salicylate synthase inhibition. P9WFX0. purified MbtI enzyme, fluorescence intensity read-out. inhibition, % (no concentration beside the values). 0.89% of 100,000 active; in the data active = inhibition mostly above about 56%, no sharp cut-off; inactive = mostly below about 77%
# Target sequence (P9WFX0 whole entry, looked up): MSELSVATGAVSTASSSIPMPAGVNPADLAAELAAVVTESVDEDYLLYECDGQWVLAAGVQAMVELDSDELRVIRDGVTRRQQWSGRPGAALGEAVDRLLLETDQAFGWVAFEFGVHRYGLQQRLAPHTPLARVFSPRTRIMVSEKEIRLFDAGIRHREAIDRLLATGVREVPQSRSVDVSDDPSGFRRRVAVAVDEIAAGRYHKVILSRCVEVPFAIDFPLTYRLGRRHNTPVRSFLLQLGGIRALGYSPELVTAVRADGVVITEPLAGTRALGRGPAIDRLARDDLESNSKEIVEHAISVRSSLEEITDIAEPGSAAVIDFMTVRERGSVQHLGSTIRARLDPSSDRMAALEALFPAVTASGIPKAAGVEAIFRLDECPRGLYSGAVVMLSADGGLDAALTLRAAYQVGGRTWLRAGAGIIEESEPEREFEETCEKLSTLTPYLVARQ
# * hit, by the source's call; i = inactive; . = no result given; ! = repeats disagree. In the library only some 1.4% were active in any assay of this set; here they are far more common.
SMILES,Mtb MenB inh,Polio RdRp inh,AID504770,MbtI inh
O=C(NCc1ccc2c(c1)OCO2)c1cccs1,.,.,0.65,.
CCCn1c(=O)c2ccccc2n2c(=S)[nH]nc12,-30,101,2.5,75*
CN(CCC(N)=O)Cc1ccccc1,38*,101,-0.45,-2
O=C(Cn1cnc2ccccc21)Nc1ccccc1,-16,102,-1.2,-20
CC1CN(c2nnc(-c3cccs3)c3ccccc23)CC(C)O1 (stereo unspecified),2,105,-2.5*,-6
C/C(=N\NC(=S)NC1CCCCC1)c1ccc(O)cc1,-5,92,-0.1,90*
S=C(c1c[nH]c2ccccc12)N1CCCC1,-30,102,0.25,-2
Cc1cc(C)c(C#N)c(=N)o1,1,55*,0.1,109
CC(=O)Nc1nc(-c2ccc3c(c2)OCCO3)cs1,.,.,0.4,.
CSc1nc(-c2ccco2)nn1C(=O)c1ccccc1,-3,103,1.1,20
O=C1c2ccccc2-c2onc3c(Cl)ccc1c23,-26,100,1.8,1
CCC(C)(C)NS(=O)(=O)c1cccs1,22,101,-0.65,2
CNC(=S)NNc1ncc(C(F)(F)F)cc1Cl,-4,101,-0.25,24
Cc1cc(C(=O)NC2CCCCCC2)no1,-3,106,-0.4,-10
COc1ccc(CCNC(=S)N2CCCC(C(F)(F)F)C2)cc1 (stereo unspecified),-8,80*,-0.5,84*
CC1=NN(c2ccccc2)C(=O)/C1=C\c1cn(CCC#N)nc1-c1ccc(F)cc1,-18,100,0.65,-1
CN=C1c2c(C)c3cc(OC)ccc3n2CCN1C,8,104,0.5,-75
CCC(CC)NC(=O)c1ccc[nH]c1=S,-21,102,0.2,93*
O=C(COC(=O)c1ccncc1)NCc1ccccc1,.,103,-3.5*,-9
NC(=O)CC1C=CS(=O)(=O)C1 (stereo unspecified),.,104,-0.3,-8
N#C/C(=C\c1ccc(O)c(O)c1)C(N)=S,-6,104,.,71*
COc1ccc(S(=O)(=O)Nc2ccc(O)c(Sc3ncn[nH]3)c2)cc1,-8,101,-0.9,8
NC(N)=N/N=C/c1ccc(O)c(Cl)c1,-22,102,0,-5
CC(C)(C)Cc1cc(N)on1,-33,102,-2*,-8
Cc1cc(C)c(C#N)c(=S)[nH]1,-19,101,2.4,90*
SMILES,Mtb MenB inh,Polio RdRp inh,AID504770,MbtI inh
CCOC(=O)c1[nH]c(=O)[nH]c1CSc1ccccn1,-6,100,0.2,91*
O=C(O)CC(O)(c1ccccc1)C(F)(F)F (stereo unspecified),.,102,0.25,-14
O=C(/C=C/c1ccccc1)ON1C(=O)CCC1=O,-14,35*,0.65,.
N#CCc1nc(-c2ccc(C#N)cc2)cs1,.,.,-0.45,.
Cc1ccc2c(c1)CCCN2C(=O)C1CCCN1C(=O)OC(C)(C)C (stereo unspecified),-19,106,-0.45,-4
CCCCC(CC)C(=O)Nc1nnc(C(C)C)s1 (stereo unspecified),1,99,-0.25,70*
O=C(COC(=O)/C=C/c1ccc(F)cc1)Nc1ncccn1,-39,84*,-0.15,-4
COc1cccc(NC(=O)c2ccc(-c3cccc(Cl)c3C)o2)c1,-43,105,-0.05,45
O=C(Cn1cc(SCc2ccc(C(F)(F)F)cc2)c2ccccc21)N1CCCCC1,.,44*,.,.
CCCn1c(=O)[nH][nH]c1=S,3,100,-0.15,88*
CCN(CC)CCNC(=O)c1ccc2c(=O)n3nc(Nc4ccccc4)sc3nc2c1,.,81*,.,.
COc1ccccc1N1CCN(C(=O)c2ccc[nH]c2=S)CC1,-36,101,1.4,81*
O=C1NC(=S)NC(=O)C1C1CCCCC1,-32,104,-0.8,12
CCN1C(=O)CC(OC(C)=O)C1=O (stereo unspecified),-17,103,0.2,66*
CCCCCCCCCCCCCCCCCCc1ccc(C(=O)/C=C/C(=O)O)cc1,-4,98,.,9
CSc1ccccc1N1C(=O)C=CC1=O,-5,102,-2.5*,101*
O=C1CC(c2ccc(Cl)cc2)n2ncnc2N1 (stereo unspecified),-14,103,-0.55,-5
N#Cc1c(-c2cccs2)cc(-c2ccc(C(=O)O)cc2)nc1SCc1cccs1,4,78*,-0.4,.
Cc1cc(C)c(C#N)c(Cl)n1,-32,101,0.15,-2
CC(=O)Nc1ccc(O)c(C(=O)O)c1,.,.,-0.65,.
COc1ccc2nc(C(=O)O)sc2c1,0,86*,0.35,.
Cn1cc(C(=O)CSc2nnc(-c3ccoc3)c(-c3ccoc3)n2)c2ccccc21,-38,101,0.05,44
COc1cccc(C(=O)CN2C3=NCCN3c3ccccc32)c1,7,98,-0.7,1
O=C(O)c1ccc2nc(-c3cc4cccc(O)c4oc3=O)[nH]c2c1,.,79*,.,.
CCCNC(=O)CN1C(=O)CSc2ncccc21,-3,100,-0.55,1
SMILES,Mtb MenB inh,Polio RdRp inh,AID504770,MbtI inh
COc1ccc2oc(C(=O)OCC(=O)Nc3ccc(S(=O)(=O)N4CCOCC4)cc3)c(C)c2c1,-20,107,-0.15,104
[O-][n+]1onc(-c2ccccc2)c1-c1ccccc1,-33,103,0.25,-15
CCCC1NC(=S)N(c2ccccc2)C1=O (stereo unspecified),-23,104,-1,20
CCOC(=O)Cn1cc(/C=C2\C(=O)NC(=O)N(c3ccc(F)cc3)C2=O)c2ccccc21,-30,68,-0.85,-4
O=c1[nH]c(=S)[nH]c(O)c1-c1ccccc1,-56,101,-0.55,85*
O=C(COc1ccc2c(c1)[nH]c1ccccc12)NC1CC1,-29,101,0.1,4
CC(C)c1ccc(S(=O)(=O)/N=C2/C=C(Sc3ncn[nH]3)C(=O)c3ccccc32)cc1,8,66*,0.4,88
CN(C)c1ccc(/C=N/N2CC(O)=C(c3nc4ccccc4s3)C2=N)cc1,12,98,-0.25,-5
COCCn1c(O)c(C=NCc2nc3ccccc3n2C)c(=O)[nH]c1=S,-75,75,-0.15,-5
N#CCOC(=O)c1ccc(-c2cc(=O)c3ccccc3o2)cc1,.,.,-0.2,.
COc1ccc(-c2cc3ccccn3c2C(=O)c2cccnc2)c(OC)c1,.,101,-0.8,5
O=C1C=CC(=NS(=O)(=O)c2ccc(F)cc2)C=C1,21,100,-1.7,98*
CCOC(=O)c1c(NC(=O)c2cc(-c3ccc(Cl)cc3)on2)sc(C)c1C,.,106,.,.
N#Cc1ccccc1N1C(=O)C=CC1=O,.,.,-3.5*,.
Cc1sc2nc[nH]c(=O)c2c1C,-9,94,-0.45,87*
N/C(=N\OC(=O)c1ccc(Br)o1)c1ccncc1,0,105,-2.4*,7
CC(C)n1cn[nH]c1=S,-23,96,0.15,59*
O=C1NC(=O)C(=C/C=C/c2ccccc2)C(=O)N1,-73,104,-0.1,78*
COc1ccc(C(=O)Nc2ccccc2C(=O)NC(C(=O)NCc2ccco2)C(C)C)cc1 (stereo unspecified),30*,101,0,-36
COc1ccc(CCNC(=O)c2ccc3c(c2)N(Cc2cccc(C)c2)C(=O)c2ccccc2S3(=O)=O)cc1OC,.,82*,.,.
